From PubChem BioAssay AID1446 (The Scripps Research Institute Molecular Screening Center, 2008) come the findings set out here.

SMILES strings stand for the structures. Hit rate of the full screen: of about 220,000 compounds, about 2,400 (1.1%) were called active. What follows is part of a selection rich in actives, with near analogues and random picks from the rest. Values without a mark were called inactive.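 How the source made its calls: active means inhibition above the campaign mean plus 3 SD over all tested compounds (cut at about 24% in these data); inactive means the rest.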

The assay in a line: viability loss in Ba/F3 EpoR-JAK2V617F cells – cell-based, luminescence, JAK2V617F inhibitor project, primary screen (AID 1446).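 Further: cytokine-independent growth of Ba/F3 cells driven by EpoR plus mutant JAK2; 0% = DMSO-treated cells and 100% = JAK inhibitor I control.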 The settings on record: ATP luminescence, at 5.6 µM, hits give high values.
By inhibition is commonly meant the change of the read-out against control, counted positive when it falls. As to `Cc1cccc(NC(=O)c2ccc([N+](=O)[O-])o2)c1`, the inhibition is 38.7% (active).
For `COCCn1c(SCC(=O)c2[nH]c(C)c(C(C)=O)c2C)nc2ccccc2c1=O` the value was 1.81%; for `Cn1c(SCC(=O)N/N=C/c2ccc(O)c(O)c2)nc2ccccc21`, 0.9%.
For the compound `O=S1(=O)CCC(NC(=S)SCc2ccccc2Br)C1` (stereo not drawn), the inhibition was -4.11%.
For `COc1ccc(S(=O)(=O)N(CC(=O)N/N=C/c2ccccc2C(=O)O)c2ccccc2OC)cc1`, the inhibition is -2.32%.
As to `COc1ccc(C(=O)Nc2ccc(F)cc2F)cc1`, the inhibition was -3.55%.
For `O=C(NC(Nc1nc2ccc([N+](=O)[O-])cc2s1)(C(F)(F)F)C(F)(F)F)c1ccccc1` the value was 70.1% (active).
Take `COCCOC(=O)C1=C(C)NC(=O)CC1c1cc2c(cc1Br)OCO2` (stereo not drawn): the inhibition was 1.76%.
In the case of `COC(=O)C(C)Sc1nc2c(c(=O)n(C)c(=O)n2C)n1Cc1cccc(C)c1` (stereo not drawn), the inhibition was -3.92%.
Then `COC(=O)COc1cccc2c(=O)n(CC(=O)NCCc3ccc(OC)c(OC)c3)ccc12`, with -2.26%.
Then `COC(=O)c1ccc(Cc2ccccc2)o1`, with -0.12%; and `COc1ccc(Nc2nc(-c3ccccc3)cs2)cc1`, with 1.67%; and `C/C(CC(C)C)=N\Oc1nc(C)cc(C)n1`, with -2.21%.
Take `CC(C)(C)NC(=O)COC(=O)c1cc(Br)ccc1Cl`: the inhibition was -5.58%.
`CN(C(=O)CSc1nnc(-c2n[nH]c3ccccc23)o1)c1ccccc1`: the inhibition was 2.55%.
For `COc1ccc(Cn2c(=O)cc(C)[nH]c2=S)cc1` the value was 2.03%.
For the compound `COc1ccc(NS(=O)(=O)c2ccc(N3CCOCC3)c(NC(=O)c3ccccc3Br)c2)cc1`, the inhibition was 2.5%.
For `Fc1ccc2[nH]c3c(N4CCN(Cc5ccc6c(c5)OCO6)CC4)ncnc3c2c1` the value was 37.1% (active).
In the case of `CCCCN1C(=O)/C(=C(/C#N)C(N)=O)c2ccccc21`, the inhibition is -3.07%.
For `Cc1ccc(OCC(=O)Nc2ccc(S(=O)(=O)Nc3ccccn3)cc2)cc1` the value was -2.67%; for `COc1ccc(C(=O)NN(C)c2nc(-c3ccccc3)cc(C)c2S(C)(=O)=O)cc1`, 2.15%.
For `Cc1ccc(S(=O)(=O)N2CCOCC2)cc1C(=O)OC1CCCCC1=O` (stereo not drawn) the value was 0.06%; for `COc1ccccc1Nc1nc(N)nc(CN(C)C2CCCCC2)n1`, -3.54%; for `CN(Cc1cccnc1)C(=O)c1cc(COc2ccc3ncccc3c2)on1`, 54.2% (active).
Then `COc1ccc(CN(C)Cc2nc3cc(OC)c(OC)cc3c(=O)[nH]2)c(OC)c1`, with 1.74%; and `CC(=O)NCCc1nc2cc(NC(=O)c3ccccc3)ccc2n1C`, with 3.36%.
`O=[N+]([O-])c1cccc(Nc2c3ccccc3nc3ccccc23)c1`: the inhibition was -2.83%.
Consider `Cn1c(CCN2CCCCCC2)nc2cc(NC(=O)Nc3ccccc3)ccc21`, for which the inhibition is 77.4% (active).
For the compound `Cc1cc(N/N=C\c2ccc(Br)cc2)nc(-n2nc(C)cc2C)n1`, the inhibition was -1.35%.
Then `CCOC(=O)N1CCN(C(=O)C2CCN(c3ncnc4c3sc3cccc(F)c34)CC2)CC1`, with 43.9% (active).
For `COc1cc2c(cc1OC)C(/C=C/c1ccco1)=NCC2` the value was 1.51%; for `CCOC(=O)C(C)n1nc(-c2ccccc2)c2ccccc2c1=O` (stereo not drawn), -1.31%; for `CCOP(=O)(OCC)C(Nc1cccc(C)c1)c1ccc(F)cc1` (stereo not drawn), -3.26%.
Take `O=C(Nc1ccccc1)Nc1ccc(C(F)(F)F)cn1`: the inhibition was 2.61%.
On to `CC(=O)Nc1ccc(C(=O)/C=C/c2ccc[nH]2)cc1`, for which the inhibition is 0.42%.
For `COc1cc(OC)cc(C(=O)N[C@H](C(=O)Nc2nc3ccccc3[nH]2)C(C)C)c1` the value was 76.2% (active).
In the case of `O=C(NCC1CCCO1)c1ccccc1-c1nc(-c2ccccc2Cl)no1` (stereo not drawn), the inhibition is 4.19%.
Then `CC(=O)N1CCN(S(=O)(=O)c2ccc(C)c([N+](=O)[O-])c2)C1C(C)C` (stereo not drawn), with -3.14%; and `C#CCOCCOCCOCCNc1nc(N2CCN(C(=O)[C@H](C(C)C)n3cc(CCO)nn3)CC2)nc(N2CCN(C(=O)[C@H]([C@@H](C)CC)n3cc(CCCN=C(N)N)nn3)CC2)n1`, with 1.82%.
For `Cc1ccc(-c2cc(=O)c3ccc(F)cc3[nH]2)cc1` the value was -1.31%; for `Cc1ccc(NC(=O)CN(C)CC(=O)Nc2cccc(F)c2)cc1[N+](=O)[O-]`, 32.7% (active).
For `COc1ccc([N+](=O)[O-])cc1NC(=O)COC(=O)/C=C/c1ccco1` the value was -0.59%; for `CC1CCCN(S(=O)(=O)c2ccc(C(=O)Nc3nnc(-c4ccncc4)o3)cc2)C1` (stereo not drawn), -1.33%; for `CCCCOc1ccc(NC(=O)[C@@H]2CCCN2C(=O)C2CCN(S(=O)(=O)c3ccc(C)cc3)CC2)cc1`, 1.1%.
Consider `O=C(Nc1nc2ccc([N+](=O)[O-])cc2s1)c1ccncc1`, for which the inhibition was -1.41%.
Take `CC(=O)c1nnn(-c2ccc(Cl)cc2C#N)c1C`: the inhibition was 0.95%.
As to `C[n+]1ccc(/C=C/c2c[nH]c3ccccc23)cc1`, the inhibition is 88.5% (active).
For `COc1ccc(-c2csc(Nc3ccccn3)n2)cc1` the value was -3.7%; for `CC(CNS(=O)(=O)c1ccc(Br)cc1)CN(C)C` (stereo not drawn), -1.94%; for `CCn1c2ccccc2c2cc(NC(=O)CNC)ccc21`, -0.79%.
Then `COc1ccccc1NC1=NC2(CCCC2)N=C(N)N1`, with 1.28%.
For `Cn1c(N)c(C(=O)COC(=O)/C=C/c2ccc(OC(F)F)cc2)c(=O)n(C)c1=O` the value was 2.97%; for `CSCC(=O)N1CCCC(C(=O)c2cc(F)ccc2F)C1` (stereo not drawn), 67.6% (active).
In the case of `COc1ccc(C2c3ccc(O)cc3Oc3ncn(CCCO)c(=N)c32)cc1OC` (stereo not drawn), the inhibition is -1.6%.
For `Cn1c(-c2ccc(F)cc2)cnc1SCC(=O)NNC(=O)Cc1ccccc1` the value was 0.3%; for `COc1ccc(NC(=O)Nc2ccc3nc(C)c(C)nc3c2)cc1`, -2.47%.
Consider `COc1ccc(-c2cc(C(F)(F)F)nc(S(C)(=O)=O)n2)cc1OC`, for which the inhibition is 37.9% (active).
Then `CCC1CCCCN1CCCNC(=O)Cn1nc(-c2ccccc2)ccc1=O` (stereo not drawn), with -2.73%; and `O=C(NNC(=O)c1ccccc1[N+](=O)[O-])Nc1ccccc1C(F)(F)F`, with -0.76%.
For `CCOc1ccc(S(=O)(=O)Nc2ccc(S(=O)(=O)Nc3cc(OC)ccc3OC)cc2)cc1`, the inhibition was 3.6%.
As to `C=CCc1cccc2cc(C(=O)Nc3ccc(NC(C)=O)cc3)c(=O)oc12`, the inhibition is -0.67%.
Then `CCN(CC)c1ccc(/C=N/NC(=O)c2cnccn2)c(O)c1`, with 56.2% (active).
`Cn1cccc1-c1nc2ccccc2n1C`: the inhibition was 3.85%.
